Laboratory results reported in PubChem BioAssay (NCI).
Compounds without any hit were thinned out: in the full panel of roughly 79,000, 15% have a hit. The source made the active and inactive calls. No stated cut-off is given here; in the data, active means growth inhibition above about 70%; inactive means the rest.

Columns and labels:
[1] = NCI Yeast Anticancer Drug Screen. Data for the rad50 strain (AID 155);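 further: 0% = growth of vehicle-only cultures of the same strain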; settings: S. cerevisiae rad50 strain growth inhibition; at 50.0 µM; stronger effect = higher value
How it was run: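 DNA repair mutant yeast, compound exposure, growth read-out; inhibition is taken relative to vehicle.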

[2] = NCI Yeast Anticancer Drug Screen. Data for the mec2-1 strain (AID 157); settings: S. cerevisiae mec2-1 strain, at 50.0 µM, stronger effect = higher value
How it was run: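 Each compound was tested on mec2-1 yeast, a strain altered in DNA damage repair or cell cycle control. Growth inhibition is reported relative to vehicle.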

[3] = NCI Yeast Anticancer Drug Screen. Data for the sgs1 mgt1 strain (AID 161);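 further: 0% = growth of cultures given vehicle only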; settings: S. cerevisiae sgs1 mgt1 strain, at 50.0 µM, stronger effect = higher value
How it was run: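 Genetically altered yeast, compound exposure, growth inhibition relative to vehicle.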

[4] = NCI Yeast Anticancer Drug Screen. Data for the cln2 rad14 strain (AID 165);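 further: 0% = growth equal to vehicle treated cultures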; settings: S. cerevisiae cln2 rad14 strain, at 50.0 µM, stronger effect = higher value
How it was run: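 Test compounds were added to cln2 rad14 yeast cultures; inhibition of growth was then determined by comparison with vehicle treatment.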

[5] = NCI Yeast Anticancer Drug Screen. Data for the bub3 strain (AID 167); settings: S. cerevisiae bub3 mutant strain, at 50.0 µM, stronger effect = higher value
How it was run: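 In this screen, a yeast mutant lacking normal mitotic checkpoint function is challenged with compound. Relative growth versus vehicle gives the inhibition value.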

[6] = NCI Yeast Anticancer Drug Screen. Data for the mlh1 rad18 strain (AID 175); settings: S. cerevisiae mlh1 rad18 strain growth inhibition; at 50.0 µM; stronger effect = higher value
How it was run: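 Inhibition values reflect reduced growth of mutant yeast versus vehicle-treated controls following compound exposure; the mutations affect DNA damage repair.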

Measured: growth inhibition

C/C=C/C=C/C(=O)CCC1(C)OC(=O)C(C)=C1O (configuration not stated)
inactive: [1] -0.9% | [2] 0.45% | [3] 2.4% | [4] -4.35% | [5] -3.45% | [6] 6.25%

Cc1cc(=O)[nH]cn1
inactive: [1] 0.25% | [2] 6.2% | [3] -7.2% | [4] 7.45% | [5] 19.8% | [6] -4.9%

C[n+]1ccc2ccccc2c1C#N
inactive: [1] 2.55% | [2] 10.6% | [3] -3.75% | [4] -0.35% | [5] 0.35% | [6] 14.9%

CCCCCCCCCCCCCCCCCC(=O)NC(=O)Nc1ccc(C)cc1
inactive: [1] -3.9% | [2] 17.6% | [3] -10.1% | [4] -17% | [5] -9.65% | [6] 11.2%

COC(=O)c1ccccc1NC(=O)Nc1ccc(SC)cc1
inactive: [1] -2% | [2] 24.4% | [3] 19.6% | [4] -8.65% | [5] 31.2% | [6] 14.3%

COc1cc(\C=N/N=C/C=C/c2ccccc2)cc(OC)c1OC
inactive: [1] 0.55% | [2] 42.3% | [3] 7.95% | [4] -10.7% | [5] 38.4% | [6] 15.5%

CC(C)=CC1CCc2ccccc2N1S(=O)(=O)c1ccc(C)cc1 (configuration not stated)
inactive: [1] 31.8% | [2] 0.25% | [3] -14.9% | [4] -8.7% | [5] -31.7% | [6] -22.6%

Cc1ccccc1NCC(C)O (configuration not stated)
inactive: [1] -3.05% | [2] 6.15% | [3] -5.9% | [4] -84.5% | [5] -20.4% | [6] -32%

O=C(O)c1cc(=O)c2cc(Cc3ccccc3)ccc2[nH]1
inactive: [1] 4.7% | [2] 6.5% | [3] 10.4% | [4] 9.8% | [5] 11.1% | [6] 12.8%

CCCCCCCCCCCCCCCC[N+]1(CC)CCSCC1
active: [1] 96.6% | [2] 97.9% | [3] 97.2% | [4] 97.5% | [5] 97.1% | [6] 97.8%

O=C(NCCCCCCCCNC(=O)c1cccc2ccccc12)c1cccc2ccccc12
inactive: [1] 14.2% | [2] 25% | [3] 2.8% | [4] -9.25% | [5] -10.4% | [6] 16.8%

CCOC(=O)c1ccccc1[N+](=O)[O-]
inactive: [1] 22.8% | [2] 23.4% | [3] 8.7% | [4] -11.7% | [5] 6.7% | [6] 18.2%

CCCC(C)C(SC(CC)C(N)=O)C(=O)O (configuration not stated)
inactive: [1] -3.5% | [2] -5.15% | [3] 5.1% | [4] -12.8% | [5] 10.5% | [6] -9.15%

Cc1cc2c(cc1C)NS(=O)(=O)N2
inactive: [1] 18.4% | [2] 10.4% | [3] 7.25% | [4] -21.7% | [5] 4.9% | [6] 7.35%

COc1ccc2c(c1)CCC(OS(=O)(=O)CC13CCC(CC1=O)C3(C)C)C2=O (configuration not stated)
inactive: [1] -9.15% | [2] 5% | [3] -15.2% | [4] -10.7% | [5] -21.9% | [6] -0.45%

COc1c2c(cc3c(CCc4ccccc4)cc(=O)oc13)CCC(C)(C)O2
inactive: [1] -5.95% | [2] -22.8% | [3] -6.5% | [4] 15.4% | [5] -5.75% | [6] -27.3%

COc1ccc(-c2cc(=O)c3c(OC)cccc3o2)c(OC)c1OC
inactive: [1] -8.9% | [2] -12.7% | [3] -3.5% | [4] 0.95% | [5] -11.2% | [6] 9.8%

CCCCN(CCCC)CCCNC(=S)Nc1ccccc1
inactive: [1] -3.25% | [2] 24.2% | [3] 38.1% | [4] -7.25% | [5] 3.25% | [6] 36.4%

CC(=O)NC1(C)C(=O)N=C(N)N=C1N (configuration not stated)
inactive: [1] 11.2% | [2] 4.3% | [3] 11.1% | [4] -29.8% | [5] -4.9% | [6] 8.8%

Cc1cc(C#N)c[n+](C)c1
inactive: [1] -7.25% | [2] -14.3% | [3] -25% | [4] 16.1% | [5] 5.25% | [6] -3.75%

CC(=O)Nc1cc2c(s1)CCC1CC(=O)NN=C21 (configuration not stated)
inactive: [1] -12.4% | [2] -25.6% | [3] -31.8% | [4] 1.9% | [5] -9.35% | [6] -11.5%

Cc1c(Cl)cccc1NC(=O)Nc1ccc(S(N)(=O)=O)cc1
inactive: [1] 0.7% | [2] 29.4% | [3] 39.4% | [4] 1.4% | [5] 21.8% | [6] 19.1%

CCCCCc1cc(C(=O)NN)c2ccccc2n1
inactive: [1] -29.7% | [2] -25% | [3] -12.6% | [4] -15.8% | [5] 33.1% | [6] -12.8%

CC(C)COC(=N)c1ccccc1C1(O)CCCCC1
inactive: [1] -19.9% | [2] -10.1% | [3] -9.5% | [4] -18.8% | [5] 0.6% | [6] -17.6%

Cc1cccc(C)c1NC(=O)C(=O)C(C#N)c1ccccc1Cl (configuration not stated)
inactive: [1] -13.2% | [2] -47.7% | [3] -10.8% | [4] -1.1% | [5] 4.85% | [6] -11.5%

COc1ccc(Cl)cc1[N+](=O)[O-]
inactive: [1] 27.6% | [2] 3.15% | [3] -3.85% | [4] 9.5% | [5] 13.6% | [6] 18.2%

CCOC(=O)NN(C/C(Cl)=C/Cl)C/C(Cl)=C/Cl
inactive: [1] -2% | [2] -0.95% | [3] 0.4% | [4] -46.8% | [5] 7.35% | [6] -5.55%

C=C(CCCC(=C)C(N)=O)C(N)=O
inactive: [1] -14.4% | [2] -14.5% | [3] -12.1% | [4] 2.55% | [5] -0.85% | [6] -27.4%

CCOC(=O)CSc1nc(N)c2c(-c3ccccc3)c3c(nc2n1)CCCC3
inactive: [1] -23.1% | [2] 11.1% | [3] 10.8% | [4] 33.1% | [5] 21.7% | [6] 17.7%

O=C(O)CSc1ncccc1[N+](=O)[O-]
inactive: [1] 8.85% | [2] -0.65% | [3] -6.05% | [4] 12.9% | [5] -32.6% | [6] 4.35%

Cc1ccccc1/C=N/NC(=O)c1cccc2ccccc12
inactive: [1] -6.85% | [2] 0.8% | [3] -10.8% | [4] -23% | [5] 0.75% | [6] 0.6%

CN(C)C(=O)C1C2C=CC(CCC2)C1C(=O)N(C)C (configuration not stated)
inactive: [1] 13.1% | [2] 15.6% | [3] 15.8% | [4] 13.7% | [5] 15.7% | [6] 14.1%

CCC1=CC(C=O)N(C(C)=O)c2ccccc21 (configuration not stated)
inactive: [1] -2.85% | [2] 7.8% | [3] 7.2% | [4] 2.1% | [5] 1.95% | [6] -2.5%

Cc1ccccc1NS(=O)(=O)c1c(N)ncn1C
inactive: [1] -5.2% | [2] 3.55% | [3] -0.9% | [4] -29.3% | [5] -0.65% | [6] 5.25%

Cc1cc(=O)[nH]c(NNC(=S)NC2CCCCC2)n1
inactive: [1] -17.4% | [2] -41.8% | [3] 10.9% | [4] 2.85% | [5] -28.4% | [6] -18.6%

CCOC(=O)C1CCC2c3[nH]c4ccccc4c3CCN2C1=O (configuration not stated)
inactive: [1] -25.3% | [2] -39.8% | [3] -8.65% | [4] 1.6% | [5] 31.1% | [6] -20.9%

CCC(Nc1ccccc1)C(=O)O (configuration not stated)
inactive: [1] -4.45% | [2] -13.7% | [3] -8.9% | [4] -16.9% | [5] -8.7% | [6] 4.15%

O=S(=O)(Nc1cccc(Br)c1)N1CCCCC1
inactive: [1] 23.5% | [2] 10% | [3] 23.6% | [4] 13.8% | [5] 28.6% | [6] 31.6%

Cc1cc(=O)n(-c2ccccc2)c(=O)n1-c1nc2ccccc2[nH]1
inactive: [1] 19% | [2] -8.4% | [3] 14.7% | [4] 3.65% | [5] -4.35% | [6] 32%

CNc1nnnn1-c1ccccc1C
inactive: [1] -10.8% | [2] -3.55% | [3] -10.8% | [4] -86.5% | [5] -4.05% | [6] -8.05%

COc1cc(OC)c2cc(C(=O)c3cccc4ccccc34)c(=O)oc2c1
inactive: [1] 1.35% | [2] -22.8% | [3] 9.65% | [4] 16.9% | [5] 19.4% | [6] 13.4%

O=[N+]([O-])c1ccc2oc(=Nc3ccccc3)c(Nc3ccccc3)nc2c1
inactive: [1] -21.4% | [2] 11.4% | [3] -18.6% | [4] 15.9% | [5] 6.75% | [6] 6.25%
